Measured values as given in PubChem BioAssay (Tox21).
Inconclusive results are not listed. The source made the active and inactive calls. Calls come from the whole dose curve.

Assay: qHTS assay to identify small molecule agonists of H2AX - cell viability counter screen (AID 1224847); note: top concentration of the series differs between compounds; nearly all actives have a fitted effect of over 30% in size
Conditions: CHO-K1 viability, CellTiter-Glo luminescence, 3 h; series mostly up to 154 µM; activity change, negative = cytotoxicity: at the top concentration
Source text: National Center for Advancing Translational Sciences [NCATS]
NIH Chemical Genomics Center [NCGC]
U.S. Environmental Protection Agency [EPA]
National Institutes of Environmental Health Sciences [NIEHS]
National Toxicology Program [NTP]
U.S. Food and Drug Administration [FDA]
HTRF phospho-H2AX (Ser139) assay (Cisbio Bioassays, US) enables the quantitative detection of the histone variant H2AX when phosphorylated on serine 139. When double-stranded DNA breaks, either by ionizing radiation or endogenous physiological processes, H2AX becomes phosphorylated at Ser139. This phospho-Ser139 serves as a sensitive biomarker for the detection of such breaks, localizing the site of DNA repair. So, HTRF phospho-H2AX Ser139 is a pertinent assay to study genome stability, the cell cycle, DNA repair, and it serves as a biomarker for cancer, and to understand aging. Wild type CHO-K1 cells were used to identify the inducers of Phospho-H2AX Ser 139 from the Tox21 compound collections. Also cytotoxicity of the Tox21 10K compound library against the CHO-K1 cell line was tested by measuring the cell viability using CellTiter-Glo assay (Promega, Madison, WI).
Tox21 Assay Protocol Summary:
The CHO-K1 cells suspended in culture medium containing 10% FBS were dispensed at 1000 cells/ 3 ul/well in 1536-well white wall/solid bottom plates (Greiner Bio-One North America, NC) using a Multidrop Combi (Thermo Fisher Scientific Inc., Waltham, MA). After the assay plates were incubated at 37C overnight, 23 nl of compounds at 15 concentrations (from 5-48 columns) or positive control (from 1 to 4 columns) were transferred to the assay plates using a Pintool station (Wako, San Diego, CA) into each well resulting in a final DMSO concentration of 0.76%. After 3hr incubation at 37C, 3 uL/well CellTiter-Glo luminescent cell viability reagent (Promega Corporation, Madison, WI) was added using a Flying Reagent Dispenser (FRD) (Aurora Discovery, CA). After incubation at room temperature for 30 min, the luminescence intensity was read using a ViewLux plate reader (PerkinElmer, Waltham, MA).
% is set by controls: 0 for no effect and ±100 for the full control effect.

Structure (SMILES) | activity change, negative = cytotoxicity
OCCN1C[C@H](O)[C@@H](O)[C@H](O)[C@H]1CO | 0.976% [at 70.9 µM] (inactive)
CCCCOCC(C)OCC(C)O (stereo not given) | 1.9% (inactive)
CC/C=C\CCCCO | 1.39% (inactive)
COc1cccc(Br)c1 | 1.58% (inactive)
N[C@@H](CS)C(=O)O | -0.69% (inactive)
CCCC(C)C(=O)O (stereo not given) | -0.581% (inactive)
C=C(C)C(=O)OCCC(C)OC(=O)C(=C)C (stereo not given) | 2.21% (inactive)
C=CCn1c(=O)n([C@@H]2O[C@H](CO)[C@@H](O)[C@H]2O)c2nc(N)[nH]c(=O)c21 | -1.34% [at 70.9 µM] (inactive)
CN1[C@@H]2CC[C@H]1CC(NC(=O)n1c(=O)[nH]c3ccccc31)C2 (stereo not given in full) | -0.114% [at 70.9 µM] (inactive)
CC(=O)O[C@H](CC(=O)[O-])C[N+](C)(C)C | -5.98% (inactive)
COc1cc(CCC(C)=O)ccc1O | 3.47% (inactive)
CC(C)c1ccc2oc3nc(N)c(C(=O)O)cc3c(=O)c2c1 | -1.26% [at 70.9 µM] (inactive)
O=C(O)c1cccc(C(=O)O)n1 | 4.25% (inactive)
O=C(O)/C=C/c1ccc(Cn2ccnc2)cc1 | 2.1% [at 70.9 µM] (inactive)
COC(=O)C1=C(C)NC(C)=C(C(=O)OCC(C)=O)C1c1ccccc1[N+](=O)[O-] (stereo not given) | 2.69% [at 70.9 µM] (inactive)
NC(=O)c1ncn([C@@H]2O[C@H](CO)[C@@H](O)[C@H]2O)c1N | 11% [at 70.9 µM] (inactive)
CCCOCC(C)OCC(C)O (stereo not given) | -1.31% (inactive)
CCCCCCCCCCC1CO1 (stereo not given) | 5.49% (inactive)
c1ccc2cnncc2c1 | -1.72% (inactive)
Cc1ncc(CSSCc2cnc(C)c(O)c2CO)c(CO)c1O | -0.215% [at 70.9 µM] (inactive)

Structure (SMILES) | activity change, negative = cytotoxicity
NCC[C@H](O)C(=O)N[C@@H]1C[C@H](N)[C@@H](O[C@H]2O[C@H](CN)[C@@H](O)[C@H](O)[C@H]2O)[C@H](O)[C@H]1O[C@H]1O[C@H](CO)[C@@H](O)[C@H](N)[C@H]1O | 2.46% [at 0.582 µM] (inactive)
CCN(CC)C(=O)c1ccc(O)c(OC)c1 | 0.394% [at 70.9 µM] (inactive)
CN(C)CCn1nnnc1SCC1=C(C(=O)O)N2C(=O)[C@@H](NC(=O)Cc3csc(N)n3)[C@H]2SC1 | 3.08% [at 70.9 µM] (inactive)
OCc1ccccn1 | -0.0548% [at 70.9 µM] (inactive)
CCCCC1CCCCC(=O)O1 (stereo not given) | -0.431% (inactive)
CCC(C(=O)NC(N)=O)c1ccccc1 (stereo not given) | -3.21% (inactive)
CCO[Si](CCCN=C=O)(OCC)OCC | 10.6% (inactive)
C1COCCO1 | 0.108% (inactive)
CC(C)(O)C(=O)c1ccc(OCCO)cc1 | 3.88% (inactive)
N#CC1(O)CCCCC1 | -0.797% (inactive)
C=CC(=O)OCCCCCC | 2.65% (inactive)
CSc1ccc(C=O)cc1 | 1.17% (inactive)
C=CCSCC1Nc2cc(Cl)c(S(N)(=O)=O)cc2S(=O)(=O)N1 (stereo not given) | -2.88% [at 70.9 µM] (inactive)
CNC(=O)c1c(I)c(NC(=O)CCCCC(=O)Nc2c(I)c(C(=O)O)c(I)c(C(=O)NC)c2I)c(I)c(C(=O)O)c1I | -0.715% [at 70.9 µM] (inactive)
O=C1C(CCS(=O)c2ccccc2)C(=O)N(c2ccccc2)N1c1ccccc1 (stereo not given) | 2.26% [at 70.9 µM] (inactive)
CC(C)[N+](C)(C)CC(O)COc1cccc2ccccc12 (stereo not given) | -6.07% [at 70.9 µM] (inactive)
Cn1cnc2c(=O)[nH]c(N)nc21 | -0.517% (inactive)
CCC(=O)/C=C/c1ccc(OC)cc1 | 2.91% (inactive)
CC(=O)CCc1ccc(O)cc1 | 0.409% (inactive)
CC(C)(O)c1ccccc1 | 4.92% (inactive)
